Screening data as filed in PubChem.
Pf Dd2 growth: Plasmodium falciparum Dd2 growth inhibition. Potency, µM (series often up to 28.9 µM), actives largely listed as inhibitors. 4.3% of 120,000 active. P. falciparum Dd2 growth, SYBR Green, 72 h; active = well fitted inhibition curve with a large enough effect; also: nearly all actives have a fitted effect of over 65% in size
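Infected erythrocytes (Dd2, 0.3% parasitemia, 2.5% hematocrit final) are added to compound in RPMI-1640/Albumax II medium, grown 72 h at 37C in low oxygen, then lysed with saponin/Triton-X containing SYBR Green and read by fluorescence.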
Hits are given with their value; – = inactive; [ ] = dose if it differs, or a comment. The sample as a whole holds a higher share of hits than the screen did.

SMILES	Pf Dd2 growth
CCCC(=O)NC1CCN(C(=O)N2CC3CC(C2)[C@H]2CCCC(=O)N2C3)CC1 (some centres undefined)	–
COC(=O)c1c(NC(=O)c2ccc(S(=O)(=O)N3CCCCC3C)cc2)sc2c1CCN(C(C)C)C2 (centres undefined)	11µM
O=C(Cc1cccc(C(F)(F)F)c1)N1CCCc2ncc(C(=O)N3CCCC[C@@H]3Cc3ccccc3)cc21	11.2µM
COc1ccc(CN[C@H]2C[C@@H](Cc3cc(CCO)on3)C2(C)C)cc1	–
Cc1ccc(OCc2nc(C3CCNC3)no2)cc1 (centres undefined)	–
COc1ccc(CCc2nc(-c3nnn4c3COC(c3ccc(OC)cc3)C4)no2)cc1 (centres undefined)	–
CCC(=O)N1CCN(c2nc3c(s2)CN(C(=O)CC)CC3)CC1	–
Cn1ncc(N2CCCC(CC(=O)Nc3ccc(F)cc3F)C2)cc1=O (centres undefined)	–
O=C(N[C@H]1C[C@H]2C(=O)NC[C@@H](CCC(=O)N3CCN(c4ccccc4)CC3)N2C1)c1ccco1	–
Cc1ccccc1C(=O)N[C@H]1[C@H](O)[C@H](O)C[C@@H]1c1ccc(C(F)(F)F)cc1	3.5µM
COC(=O)c1ccc(NC(=O)Cn2c(C)cc3nc4n(c(=O)c32)CCCCC4)cc1	–
Cc1cc2c(n1-c1ccc(C(=O)NCC(C)c3ccccc3)cc1)CCCC2 (centres undefined)	10µM
CN1C(=O)C2(c3ccccc31)N(c1ccc(F)c(Cl)c1)C(=O)CS2(=O)=O (centres undefined)	–
C#CCN(C)Cc1nc(C2(O)CCN(C(=O)Cc3ccccc3)CC2)cs1	–
CCN(CC)C(=O)c1cn2ccnc(-c3ccc(C)cc3)c2n1	–
COc1ccccc1CN1C[C@@H](C(=O)O)C[C@H](C(=O)NCc2ccccn2)C1	–
CCCNC(=O)CN1C(=O)COc2ccc(S(=O)(=O)N3CCC(C)CC3)cc21	–
CCOC(=O)c1[nH]c(C)c(CCC(=O)NCc2ccc(OC)cc2)c1C	–
Cc1cnc(CCN)n1CC1CC1	–
OC[C@@H]1CNC[C@H]1C1CCN(CC2CCCCC2)CC1	–
COC(=O)CC1CCN(C(=O)C[C@H]2NC(=O)c3ccccc3NC2=O)CC1	–
COc1ccc(Cn2c(=O)c3ccnn3c3ccc(C(=O)NCc4cccnc4)cc32)cc1	–
c1ccc(-c2nnc3n2CCN(Cc2ccsc2)C3)cc1	–
COc1ccc(-c2nc3c(c(=O)[nH]2)CCNC3)cc1	–
CCOC(=O)c1cnc2ccc(C)cc2c1NCCc1ccc(OC)c(OC)c1	8.9µM
SMILES	Pf Dd2 growth
O=C(CCCc1nc(-c2ccncc2)no1)N1CCCC2(CCNCC2)CC1	–
CCOc1ccc(CC(=O)NC2CCN(c3cc(-c4cccs4)[nH]n3)C2)cc1OCC (centres undefined)	–
Cc1ccc(C(=O)N2CCC3(CC2)NC(=O)N(c2ccc(F)cc2)N3)s1	–
Cc1ccccc1-c1[nH]nc2ncc(-c3ccc(F)cc3)nc12	–
CCn1ccc(C(=O)N2CCCCCCNC(=O)CC2)n1	–
O=C(O)CCC(=O)N1Cc2ccccc2CC2(CCCN(Cc3ccncc3)C2)C1 (centres undefined)	–
Cc1ccc2c(C(=O)NCc3ccc(F)cc3Cl)cc(NC(=O)C(C)C)cc2n1	–
O=C(Nc1c(C(=O)N2CCN(c3ccccc3)CC2)oc2ccccc12)c1ccc(Br)o1	10µM
COCCNc1nc(N)nc2c1CCN(C(=O)c1cscn1)CC2	–
COC[C@H]1CCCN1Cc1cn(Cc2ccccc2)nc1-c1cc2ccccc2o1	7.94µM
CNC(=O)N1C[C@@H](CN(C)C)[C@H](NS(=O)(=O)c2cc(F)ccc2C)C1	–
COc1cc(NC(=O)CC2CCCN(c3cnn(C)c(=O)c3)C2)cc(OC)c1 (centres undefined)	–
O=C(C1CCC(Cn2c(=O)c3sccc3n(Cc3cccc(F)c3)c2=O)CC1)N1CCCCC1 (centres undefined)	8.9µM
CN(C)c1ccc(CN2CC[C@H](c3nc4ccc(C(F)(F)F)cc4[nH]3)C2)cc1	5.6µM
CCCCN1CCN(c2nc(-c3ccccc3)nc3c2CCNC3)CC1=O	11µM
Cc1ccc(C)c(CN2CCC(CNC(=O)Cn3ncc4c([nH]c5ccccc54)c3=O)CC2)c1	–
CCOc1cccc(CN(C)C2CCc3nn(CC4CC4)c(=O)n3CC2)c1 (centres undefined)	–
Cc1cc(C)c(CNC(=O)c2cc(-c3ccccc3F)cc3c2OCCN3C(C)C)c(=O)[nH]1	–
O=C(C1CCN(S(=O)(=O)c2cccs2)CC1)N1CCN(c2cccc(Cl)c2)CC1	–
Cc1ccc(S(=O)(=O)c2cn(Cc3ccc(F)cc3)c3cc(N4CCCC4)c(F)cc3c2=O)cc1	–
COCc1cc(C[C@@H]2C[C@H](NC3CCOCC3)C2(C)C)no1	–
CCC(CC)C(=O)N[C@H]1CCN2C(=O)c3cc(-c4cccs4)ccc3NC(=O)[C@@H]2C1	–
O=C(c1ccc[nH]c1=O)N1CCC2(CC1)NC(=O)N(Cc1ccc(Cl)cc1)C2=O	–
COc1cccc(C(=O)N2CCN(c3cc(C(F)(F)F)ncn3)CC2)c1	–
Cc1cc(C(=O)NCC2(COc3ccc(C(F)(F)F)cn3)C[C@@H](O)[C@@H](O)C2)n(C)n1 (some centres undefined)	–
SMILES	Pf Dd2 growth
Cc1ccc(-c2nnc3ccc(N(C)CCN(C)C)nn23)nc1	–
Cc1cccc(C(=O)N2CCC(N3C(=O)C4(CCCCC4)C3c3ccncc3)CC2)c1 (centres undefined)	6.3µM
COC(=O)[C@@H]1C[C@H](NC(=O)c2ccc(Oc3ccccc3)cc2)CN1C	–
COCCOC1CCOC2(CCN(C(=O)Cc3c(C)noc3C)CC2)C1 (centres undefined)	–
CN(C)c1nc2c(c(=O)[nH]1)CCN(Cc1cc(F)cc(F)c1)CC2	–[5.79 µM]
Cc1ccc(-c2noc(-c3ccccc3NC(=O)C3CC(=O)N(c4ccc(C)cc4)C3)n2)cc1 (centres undefined)	1.4µM
NCC(=O)N1Cc2ccccc2CC2(CCN(CC3CCNC3)C2)C1 (centres undefined)	–
CCc1ccccc1NC(=O)N1CCC2(CC1)C(=O)N(CC(=O)NC(C)C)CN2c1ccccc1	–
Oc1ccccc1CN1CCNc2cc(Nc3ccccc3)ncc2C1	5µM
COc1ccc(C(=O)NCC2(COc3cccnc3)C[C@@H](O)[C@@H](O)C2)cc1 (some centres undefined)	–
CCN(CC)c1cc(CCC(=O)N2CCN(c3ccc(Cl)cc3)CC2)ccn1	8.9µM
CCCN1CCC2(CCN(C(=O)c3ccccc3)CC2)Oc2ccccc21	–
Cc1ccsc1C(=O)N1CCC2(CCCCO2)CC1	–
Clc1ccc(CNc2nc3ccccc3c3nc(-c4cccnc4)nn23)cc1	–
CCCC(=O)N1C[C@@H]2CCCN3CCC[C@@H]([C@H]23)[C@H]1CCCC(=O)NCC1CC1	–
Cc1ccc(NC(=O)N2CCc3c(c4ccccc4n3C)C2)cc1C	–
O=C1CS(=O)C2(CCNCC2)N1Cc1cccc(F)c1 (centres undefined)	–
Cn1cnc(S(=O)(=O)N2CCCN(C3CCOCC3)CCNC(=O)CC2c2ccccc2)c1 (centres undefined)	–
COc1cccc([C@@H]2CN(CC3CCOCC3)C[C@H]2C(=O)O)c1OC	–
Cc1ccc(C)c(N2CCN(S(=O)(=O)c3ccc4[nH]c5c(c4c3)CCCCC5)CC2)c1	8.91µM
COc1cccc(N2C(=O)NC(=NC3CCCCC3)C23CCN(Cc2ccccc2)C3)c1 (centres undefined)	–
CCn1cc(S(=O)(=O)N2CCCC(c3nn[nH]n3)C2)cn1 (centres undefined)	–
COc1ccc(CN2CCN(C3CCN(c4ccccc4)CC3)CC2CCO)cc1C (centres undefined)	11.2µM
O=C(NC1CC(=O)N(c2cccc(F)c2)C1)c1ccc(S(=O)(=O)N2CCOCC2)cc1 (centres undefined)	–
COCCN(Cc1cc(=O)c2cc(F)ccc2[nH]1)CC1CC1	–
